Source: PubChem (several laboratories)
FadD28 binding: blocks FadD28 binding to the bisubstrate probe. fluorescence polarization. inhibition, % at 12.5 µM. hit rate 0.22% among 360,000. AID 588549; in the data active = inhibition above about 8.5%, passing the limit was not always enough; inconclusive = no clear call, values can overlap the other calls
Mtb hypoxia rep: inhibitors of hypoxia-regulated fluorescent reporter in Mycobacterium tuberculosis; hit rate 0.1% among 300,000; fluorescence inhibition, % (concentration not given with the values); M. tuberculosis hypoxia-regulated fluorescent reporter, fluorescence; in the data active = fluorescence inhibition mostly above about 23%, no sharp cut-off; inactive = mostly below about 17%
SARS 3CLpro inh: SARS-CoV 3CLpro protease inhibition; hit rate 0.14% among 290,000; inhibition, % at 6 µM; recombinant SARS-CoV 3CLpro, quenched FRET peptide cleavage; P0C6X7; AID 1706; in the data active = inhibition above about 12%
BioA inh: blocks M. tuberculosis BioA enzyme activity; purified M. tuberculosis BioA enzyme, plate reader; inhibition, % at 9.99 µM; hit rate 0.096% among 360,000; AID 602481; in the data active = inhibition above about 40%; inconclusive = no clear call, values can overlap the other calls
DUSP3 inh: DUSP3 (human) phosphatase inhibition; hit rate 0.52% among 290,000; AID 1654; inhibition, % at 13.3 µM; recombinant VHR phosphatase, pNPP absorbance; in the data active = inhibition above about 50%
Target sequence (P51452 whole entry, looked up): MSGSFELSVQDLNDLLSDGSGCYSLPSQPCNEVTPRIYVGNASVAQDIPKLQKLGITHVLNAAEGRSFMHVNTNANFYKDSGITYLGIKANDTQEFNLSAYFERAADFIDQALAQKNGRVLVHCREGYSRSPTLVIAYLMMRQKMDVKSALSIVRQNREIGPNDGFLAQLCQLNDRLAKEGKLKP
An asterisk follows results filed as active; ? = inconclusive; . = no result shown. Hits are enriched below; roughly 0.7% of the tested compounds scored in any of these assays.

SMILES	FadD28 binding	Mtb hypoxia rep	SARS 3CLpro inh	BioA inh	DUSP3 inh
COc1ccc(C2=Nn3c(nnc3-c3cccnc3)SC2)cc1	-2	-9	6	0	22
Cc1cc2c(c(=O)n1Cc1cccnc1)C(c1ccccc1)C(C#N)=C(N)O2 (centres undefined)	-1	-1	3	48*	-5
CC(=NNC(=O)c1ccn(C)n1)c1ccc(NC(=O)C2CCCC2)cc1	.	3	.	.	.
O=C1c2cc(Br)ccc2N(Cc2ccc(Br)cc2)S(=O)(=O)C1c1cc(Cl)c(Cl)cc1[N+](=O)[O-] (centres undefined)	30*	.	.	-2	.
COc1ccc(/C=C2/SC(=S)N(NS(=O)(=O)c3ccccc3)C2=O)cc1	2	7	1	0	5
NS(=O)(=O)c1ccc(Nc2nc(-c3ccc(O)cc3O)cs2)cc1	40*	8	-6	.	4
COc1ccccc1NC(=O)c1cc2ccc(O)cc2o/c1=N\O	18*	.	6	-1	32
Cc1ccccc1N(CC(=O)NCc1ccccc1)C(=O)CCC(=O)Nc1nccs1	-1	14	0	0	51*
COc1ccc(C=Cc2ccccc2)cc1C1C2C=CCC(C)C2C(=O)N1Cc1ccccc1 (centres undefined)	.	13	.	.	.
Cc1cc(OC(C)C(=O)NCCCN2CCOCC2)ccc1Cl (centres undefined)	0	-9	5	-1	50*
COc1ccccc1N1CCN(C2CCCN(C(=O)c3cscn3)C2)CC1 (centres undefined)	-2	.	-3	0	5
COc1ccc(CCN2CC(C(=O)N(C)CCOc3ccccc3)CCC2=O)cc1 (centres undefined)	-1	6	-3	3	2
CCC(=NNc1ccccc1[N+](=O)[O-])c1ccc(O)cc1	.	10	.	.	.
Cc1cc(C)n(-c2ccc(Cl)c(C(=O)O)c2)n1	-2	2	-3	.	22
COc1ccc(N2CCN(C3CCCN(S(=O)(=O)c4ccccc4)C3)CC2)cc1 (centres undefined)	-1	14	2	-1	6
Cc1ccc(S(=O)(=O)Nc2cc(-c3ccccc3)nn2C)cc1	-1	7	0	3	28
O=C1NN(c2cccc(Br)c2)C(=O)/C1=C\c1ccc(O)cc1	7	.	1	7	53*
COc1ccc(C2C3C(=O)N(C(C)(C)C)C(=O)C3[C@]3(C)C(=O)N(c4cccc(F)c4)C(=O)N23)cc1 (some centres undefined)	.	-4	.	.	.
NC(=Nc1ccc(Br)cc1)c1ccccc1	0	3	6	1	51*
COc1cc(C(=O)Nc2cc(S(=O)(=O)N3CCOCC3)ccc2N2CCOCC2)cc(OC)c1C	-5	9	.	-1	.
CCN(CC)c1ccc(C=NNC(=O)Cc2ccc(OC)c(OC)c2)cc1	.	6	.	.	.
CCc1c(C)nc2ncnn2c1NCCc1ccc(OC)c(OC)c1	-3	4	-3	0	16
Cc1cccc(N=C2NC(=O)/C(=C/C=C/c3ccco3)S2)c1C	11*	6	6	.	3
CC(=O)c1c(C)[nH]c(C(=O)N2CCN(c3ccccn3)CC2)c1C	-5	0	-7	-2	57*
O=C1C=C(c2cccc(OCc3ccccc3)c2)CC(c2ccc3c(c2)OCO3)C1 (centres undefined)	.	11	.	.	.
SMILES	FadD28 binding	Mtb hypoxia rep	SARS 3CLpro inh	BioA inh	DUSP3 inh
O=C(Cn1nc(-c2ccc(Cl)cc2)ccc1=O)NCC1COCCO1 (centres undefined)	-3	0	-5	1	52*
CCOc1cc(/C=C(\C#N)C(=O)Nc2cccc(C(=O)O)c2)ccc1OCc1ccc(Br)cc1	-4	-9	5	0	53*
O=C(Cn1nc(-c2ccccc2)ccc1=O)NCC1COCCO1 (centres undefined)	-4	5	-1	0	27
c1ccc(-c2nc3ccccc3c3nc4ccccc4n23)cc1	-4	1	3	.	51*
COc1ccccc1/C=C\C(=O)NCC(=O)N/N=C/c1ccc(O)cc1O	-3	.	0	0	56*
O=C(CN1CCN(c2ccccc2O)CC1)NC(c1ccccc1)c1ccccc1	-2	2	-3	1	18
CCOC(=O)N1CCN(S(=O)(=O)N2CCCC(C(=O)NCCc3ccc(OCC)c(OCC)c3)C2)CC1 (centres undefined)	0	-1	-2	.	57*
CC(/C=C1\SC(=S)N(c2ccc(C(=O)O)cc2)C1=O)=C\c1ccccc1	-11	.	0	.	53*
O=C(Nc1ccc(Br)cn1)c1ccc(Cl)s1	-4	-4	-4	-1	52*
O=C(COC(=O)Cc1ccc(Cl)cc1)NCc1cccs1	-3	29*	.	0	.
Cc1cccc(NC(=O)C2CCCN(c3cnccn3)C2)c1 (centres undefined)	-4	10	0	1	-4
COc1ccccc1/C=C\C(=O)NCC(=O)NN=C(C)c1cccc([N+](=O)[O-])c1	.	4	.	.	.
Cc1ccnc2nc(C(=O)Nc3nc4ccccc4s3)nn12	-3	53*	-2	-2	14
CCCCCCSc1nsc(NC(=O)CC(C)C)n1	-1	16	2	2	-17
CCOCCCNC(=S)N(CCO)Cc1cc2cc3c(cc2[nH]c1=O)OCCO3	1	1	-10	9	50*
Cc1cc(C)c(C)c(OCCNCc2ccccc2)c1	-1	15	1	1	52*
CCCCc1nnc(NC(=O)Cc2ccc(OC)c(S(=O)(=O)N3CCOCC3)c2)s1	-1	3	.	.	.
O=C(NN=Cc1ccc[nH]1)c1cccc([N+](=O)[O-])c1	.	-6	.	.	.
CC(C)N(Cc1cnn(C)c1)C(=O)c1ccc(OC2CCN(Cc3ccccn3)CC2)cc1	-3	4	3	0	57*
CC(NC(=O)NCc1ccc(F)cc1)C(=O)O (centres undefined)	.	7	.	.	.
CC1CN(C(=O)C=Cc2ccccc2[N+](=O)[O-])CC(C)O1 (centres undefined)	.	0	.	.	.
Cc1nn(-c2ccccc2)c(N2CCCC2)c1C=NNC(=S)Nc1ccccc1F	.	3	.	.	.
CC(=O)Nc1ccc(C=NNc2ccc(S(=O)(=O)Nc3ccccc3C(=O)O)cc2[N+](=O)[O-])cc1	28*	14	.	7	.
O=C(Nc1cccc(Oc2ccc(C(=O)O)c(C(=O)O)c2)c1)c1ccc(-c2ccccc2)cc1	29*	12	5	4	9
Cc1sc2nc[nH]c(=O)c2c1-c1ccc(F)cc1	2	5	1	-1	21
COC(=O)C1=C(c2ccccc2)CC2CCC1N2C(=O)NCc1cccc2ccccc12 (centres undefined)	.	19	.	.	.
CC(C)(C)c1csc(NC(=O)Cn2c(=O)oc3ccccc32)n1	11*	.	1	8	3
